Test results as given in PubChem BioAssay (EPA / NIEHS).
The source made the active and inactive calls. Rule for the calls: active = hit-call score of the fitted dose curve at least 0.9, where 1 is the maximum; inactive = score below 0.9.

What was measured:
[1] = ATG_GLI_CIS: Attagene CIS-FACTORIAL HepG2 Assay for human Zinc Finger Protein GLI1 (AID 2282945); settings: HepG2, Attagene cis-factorial reporter mRNA, GLI element; actives raise or lower the signal
Summary of the method: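 HepG2 cells transiently transfected with cis-promoter multiplexed reporter units report endogenous transcription factor activity. After 24 h chemical exposure, reporter mRNA was quantified by RT-PCR, 6-FAM labelling, HpaI digestion and capillary electrophoresis, with bidirectional fitting against DMSO.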

[2] = target: Bile acid receptor (Homo sapiens) (UniProt Q96RI1); experiment: ATG_IR1_CIS: Attagene CIS-FACTORIAL HepG2 Assay for human Nuclear Receptor Subfamily 1 Group H Member 4 (NR1H4), IR1 submotif (AID 2282946); settings: IR1 reporter transcription, actives raise or lower the signal
Bile acid receptor (Homo sapiens), sequence (Q96RI1 whole entry, looked up): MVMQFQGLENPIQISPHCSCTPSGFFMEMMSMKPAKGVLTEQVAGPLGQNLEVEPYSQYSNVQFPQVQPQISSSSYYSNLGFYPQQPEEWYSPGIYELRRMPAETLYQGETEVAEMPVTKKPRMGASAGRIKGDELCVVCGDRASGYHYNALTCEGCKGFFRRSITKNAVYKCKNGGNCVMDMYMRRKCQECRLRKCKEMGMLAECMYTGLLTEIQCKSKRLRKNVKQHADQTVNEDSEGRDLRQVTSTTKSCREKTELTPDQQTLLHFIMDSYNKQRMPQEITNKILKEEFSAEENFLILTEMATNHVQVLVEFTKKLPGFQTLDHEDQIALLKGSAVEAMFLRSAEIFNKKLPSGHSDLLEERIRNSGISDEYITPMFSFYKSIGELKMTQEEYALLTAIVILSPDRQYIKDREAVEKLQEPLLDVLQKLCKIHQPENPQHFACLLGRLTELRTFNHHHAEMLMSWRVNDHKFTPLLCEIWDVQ
Summary of the method: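 Transient MRTU transfection, HepG2; 24 h dosing; RNA → RT-PCR → 6-FAM primer extension → HpaI digest → capillary electrophoresis fluorescence. Gain/loss of signal fitted relative to DMSO.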

[3] = ATG_GRE_CIS: Attagene CIS-FACTORIAL HepG2 Assay for human Glucocorticoid Response Elements (GRE) (AID 2282947); settings: HepG2 GRE cis-reporter, Attagene multiplex mRNA; actives raise or lower the signal
Summary of the method: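 HepG2 cells transiently transfected with multiple cis-promoter reporter units measure endogenous TF activity; 24 h compound exposure. Reporter mRNA quantified by RT-PCR, FAM labelling, HpaI digestion and capillary electrophoresis; bidirectional fit vs DMSO baseline.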

[4] = ATG_ISRE_CIS: Attagene CIS-FACTORIAL HepG2 Assay for human Interferon Regulatory Factor 1 (IRF1) binding to an Interferon-Stimulated Response Element (ISRE) (AID 2282948); settings: HepG2 ISRE cis-reporter (Attagene), mRNA transcription readout; actives raise or lower the signal
Summary of the method: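 Transfected HepG2 (multiple reporter transcription units, cis elements) dosed 24 h. RNA → oligo(dT) RT → PCR → 6-FAM primer extension → HpaI → CE. DMSO = negative control/baseline.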

[5] = ATG_M_32_CIS: Attagene CIS-FACTORIAL HepG2 Assay for M32 Transcription Factor (Internal Marker) (AID 2282949); settings: HepG2 Attagene cis-factorial M32 reporter, mRNA; actives raise or lower the signal;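 note: background control marker of the multiplexed CIS panel rather than a real target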
Summary of the method: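 Following 24 h chemical exposure of HepG2 cells transiently expressing cis-promoter reporter constructs, reporter transcript levels were determined by RT-PCR with fluorescent labelling and capillary electrophoresis, then fitted bidirectionally against DMSO.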

[6] = ATG_M_06_CIS: Attagene CIS-FACTORIAL HepG2 Assay for M06 Transcription Factor (Internal Marker) (AID 2282950); settings: HepG2 Attagene CIS-FACTORIAL M06 internal marker reporter; actives raise or lower the signal
Summary of the method: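 Measured 24 h post-dosing in transiently transfected HepG2 cells, this internal-marker endpoint reports reporter mRNA via RT-PCR with fluorescent primer extension and capillary electrophoresis. DMSO served as negative control and baseline for bidirectional fitting.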

[7] = target: Hypoxia-inducible factor 1-alpha (Homo sapiens) (UniProt Q16665); experiment: ATG_HIF1a_CIS: Attagene CIS-FACTORIAL HepG2 Assay for human Hypoxia Inducible Factor 1 (HIF1A) (AID 2282951); settings: HepG2 Attagene cis-factorial HIF1a reporter transcription; actives raise or lower the signal
Hypoxia-inducible factor 1-alpha (Homo sapiens), sequence (Q16665 whole entry, looked up): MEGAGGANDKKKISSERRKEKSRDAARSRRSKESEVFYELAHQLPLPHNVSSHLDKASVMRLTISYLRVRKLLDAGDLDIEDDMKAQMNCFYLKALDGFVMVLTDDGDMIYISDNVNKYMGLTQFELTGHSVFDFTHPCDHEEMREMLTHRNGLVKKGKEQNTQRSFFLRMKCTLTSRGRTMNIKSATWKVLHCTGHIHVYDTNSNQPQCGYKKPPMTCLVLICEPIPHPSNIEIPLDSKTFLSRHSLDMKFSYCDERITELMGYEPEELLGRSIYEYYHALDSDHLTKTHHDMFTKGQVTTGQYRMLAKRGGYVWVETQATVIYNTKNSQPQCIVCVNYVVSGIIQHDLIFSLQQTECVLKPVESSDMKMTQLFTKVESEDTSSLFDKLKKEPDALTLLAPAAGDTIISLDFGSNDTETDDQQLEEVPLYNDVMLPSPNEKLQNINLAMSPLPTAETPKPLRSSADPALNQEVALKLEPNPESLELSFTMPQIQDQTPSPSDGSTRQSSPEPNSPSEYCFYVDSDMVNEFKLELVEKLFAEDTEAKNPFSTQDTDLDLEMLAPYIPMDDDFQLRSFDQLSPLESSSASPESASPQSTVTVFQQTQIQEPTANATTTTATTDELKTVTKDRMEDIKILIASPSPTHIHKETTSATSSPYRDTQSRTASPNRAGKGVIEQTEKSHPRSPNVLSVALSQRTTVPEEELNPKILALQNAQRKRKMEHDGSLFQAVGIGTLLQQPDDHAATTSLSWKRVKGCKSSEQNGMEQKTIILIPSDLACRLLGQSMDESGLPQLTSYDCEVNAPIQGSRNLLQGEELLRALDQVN
Summary of the method: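 RT-PCR/capillary electrophoresis fluorescence readout of reporter transcripts from endogenous-TF-driven cis elements in transfected HepG2 cells, 24 h exposure; activity fitted in both directions against DMSO controls.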

[8] = target: Hepatocyte nuclear factor 6 (Homo sapiens) (UniProt Q9UBC0); experiment: ATG_HNF6_CIS: Attagene CIS-FACTORIAL HepG2 Assay for human Hepatocyte Nuclear Factor 6 (HNF6) (AID 2282952); settings: HepG2 Attagene cis-factorial HNF6 reporter transcription; actives raise or lower the signal
Hepatocyte nuclear factor 6 (Homo sapiens), sequence (Q9UBC0 whole entry, looked up): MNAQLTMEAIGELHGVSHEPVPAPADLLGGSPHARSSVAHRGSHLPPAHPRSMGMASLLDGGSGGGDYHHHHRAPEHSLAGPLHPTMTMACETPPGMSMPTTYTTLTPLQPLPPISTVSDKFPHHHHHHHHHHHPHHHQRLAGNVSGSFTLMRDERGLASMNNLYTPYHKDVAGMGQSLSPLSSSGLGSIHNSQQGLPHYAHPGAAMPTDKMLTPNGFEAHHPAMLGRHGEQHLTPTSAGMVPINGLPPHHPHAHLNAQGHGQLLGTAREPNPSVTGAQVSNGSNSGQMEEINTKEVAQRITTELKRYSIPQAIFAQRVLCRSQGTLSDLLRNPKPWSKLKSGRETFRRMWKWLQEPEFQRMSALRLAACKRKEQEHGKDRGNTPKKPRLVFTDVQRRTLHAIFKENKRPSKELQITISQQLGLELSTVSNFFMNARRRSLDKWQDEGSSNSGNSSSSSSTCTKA
Summary of the method: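 Multiplexed mRNA reporter assay in transfected HepG2; 24 h dosing; RT-PCR plus capillary electrophoresis fluorescence; DMSO-referenced bidirectional curve fitting.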

[9] = target: Heat shock factor protein 1 (Homo sapiens) (UniProt Q00613); experiment: ATG_HSE_CIS: Attagene CIS-FACTORIAL HepG2 Assay for human Heat Shock Transcription Factor 1 (HSE) (AID 2282953); settings: HepG2 HSE cis-reporter, Attagene RNA transcription; actives raise or lower the signal
Heat shock factor protein 1 (Homo sapiens), sequence (Q00613 whole entry, looked up): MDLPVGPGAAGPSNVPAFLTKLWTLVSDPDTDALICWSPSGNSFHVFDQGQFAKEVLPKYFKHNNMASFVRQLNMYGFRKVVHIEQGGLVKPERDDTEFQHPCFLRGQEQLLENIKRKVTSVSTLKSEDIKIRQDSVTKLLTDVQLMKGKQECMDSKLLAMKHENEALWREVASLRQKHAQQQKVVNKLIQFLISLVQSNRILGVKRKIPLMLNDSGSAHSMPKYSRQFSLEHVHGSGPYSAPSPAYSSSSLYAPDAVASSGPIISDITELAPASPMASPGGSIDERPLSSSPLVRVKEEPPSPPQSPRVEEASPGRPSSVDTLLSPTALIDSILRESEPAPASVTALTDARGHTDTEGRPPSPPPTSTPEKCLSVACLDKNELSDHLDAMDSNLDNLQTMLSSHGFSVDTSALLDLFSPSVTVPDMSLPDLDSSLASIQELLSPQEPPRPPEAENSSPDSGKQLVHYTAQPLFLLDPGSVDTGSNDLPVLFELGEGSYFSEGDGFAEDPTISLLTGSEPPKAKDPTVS
Summary of the method: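 Reporter mRNA induction in HepG2 is measured 24 h after dosing, using transiently transfected multiplexed cis-regulated reporter units. Signal comes from capillary electrophoresis of labelled RT-PCR products, with DMSO as negative control.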

[10] = ATG_MRE_CIS: Attagene CIS-FACTORIAL HepG2 Assay for human Metal Responsive Element (MRE) (AID 2282954); settings: HepG2 MRE cis-reporter transcription, Attagene multiplex; actives raise or lower the signal
Summary of the method: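 HepG2 cells transiently transfected with multiple cis-element reporter units measure endogenous MTF1-driven transcription. After 24 h compound exposure, reporter mRNA is quantified by RT-PCR with 6-FAM labelling, HpaI digestion and capillary electrophoresis; bidirectional fits versus DMSO.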

[11] = ATG_PBREM_CIS: Attagene CIS-FACTORIAL HepG2 Assay for human Phenobarbital-responsive Enhancer Module (PBREM) (AID 2282955); settings: HepG2 PBREM cis-reporter, Attagene multiplexed transcription; actives raise or lower the signal
Summary of the method: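 Reporter mRNA read by RT-PCR, 6-FAM primer extension, HpaI digestion and capillary electrophoresis. Transfected HepG2 cells, 24 h compound exposure. Gain or loss of signal fitted bidirectionally relative to DMSO baseline.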

[12] = target: Paired box protein Pax-6 (Homo sapiens) (UniProt P26367); experiment: ATG_Pax6_CIS: Attagene CIS-FACTORIAL HepG2 Assay for human Paired Box 6 (PAX6) (AID 2282956); settings: HepG2 CIS-FACTORIAL PAX6 reporter transcription, RNA readout; actives raise or lower the signal
Paired box protein Pax-6 (Homo sapiens), sequence (P26367 whole entry, looked up): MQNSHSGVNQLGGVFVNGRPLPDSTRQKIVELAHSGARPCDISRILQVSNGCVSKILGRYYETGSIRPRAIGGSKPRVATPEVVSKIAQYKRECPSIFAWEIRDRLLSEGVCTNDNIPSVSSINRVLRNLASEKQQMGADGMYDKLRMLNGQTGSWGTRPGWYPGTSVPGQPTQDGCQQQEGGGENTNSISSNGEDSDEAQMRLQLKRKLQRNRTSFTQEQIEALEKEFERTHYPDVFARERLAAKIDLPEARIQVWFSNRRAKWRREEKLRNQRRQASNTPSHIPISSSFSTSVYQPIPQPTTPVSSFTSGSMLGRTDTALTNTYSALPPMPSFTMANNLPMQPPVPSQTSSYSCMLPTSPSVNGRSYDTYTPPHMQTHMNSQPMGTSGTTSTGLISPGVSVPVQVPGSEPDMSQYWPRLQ
Summary of the method: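 Transient MRTU transfection of HepG2 → compound exposure 24 h → TriZol RNA, oligo(dT) RT → PCR, 6-FAM primer extension, HpaI cut → capillary electrophoresis; activity fitted both directions against DMSO.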

[13] = ATG_PXRE_CIS: Attagene CIS-FACTORIAL HepG2 Assay for human Pregnane X Receptor Element (PXRE) (AID 2282957); settings: HepG2 Attagene CIS-FACTORIAL PXRE reporter, mRNA; actives raise or lower the signal
Summary of the method: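 Cells: HepG2, transiently transfected reporter units under cis promoter control. Exposure: 24 h. Detection: reporter mRNA via RT-PCR/CE fluorescence; bidirectional fitting, DMSO-referenced.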

[14] = ATG_PPRE_CIS: Attagene CIS-FACTORIAL HepG2 Assay for human Peroxisome Proliferator-activated Response Element (PPRE) (AID 2282958); settings: HepG2 PPRE cis-element reporter, Attagene transcription factor profiling; actives raise or lower the signal
Summary of the method: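 Read-out: fluorescent reporter mRNA fragments resolved by capillary electrophoresis after RT-PCR. HepG2 cells carried transiently transfected PPRE-driven cis reporter constructs and were dosed for 24 h; gain or loss of signal fitted relative to DMSO.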

[15] = ATG_RORE_CIS: Attagene CIS-FACTORIAL HepG2 Assay for human RAR-related Orphan Receptor Element (RORE) (AID 2282959); settings: HepG2 Attagene cis-factorial RORE reporter, mRNA; actives raise or lower the signal
Summary of the method: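 Readout: fluorescent reporter mRNA by RT-PCR plus capillary electrophoresis, 24 h after dosing transfected HepG2 cells. Endogenous transcription factor activity on a cis promoter element is measured. Gain or loss of signal fitted against DMSO.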

[16] = ATG_Sox_CIS: Attagene CIS-FACTORIAL HepG2 Assay for human SRY-box transcription factor (SOX) (AID 2282960); settings: HepG2 Attagene cis-factorial SOX reporter, mRNA; actives raise or lower the signal
Summary of the method: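 Read-out: fluorescent RT-PCR products of SOX1-linked reporter transcripts resolved by capillary electrophoresis, fitted bidirectionally against DMSO. Transiently transfected HepG2 cells, 24 h after chemical exposure, endogenous transcription factor activity.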

[17] = target: Transcription factor Sp1 (Homo sapiens) (UniProt P08047); experiment: ATG_Sp1_CIS: Attagene CIS-FACTORIAL HepG2 Assay for human Specificity Protein 1 (Sp1) (AID 2282961); settings: HepG2 Sp1 cis-reporter transcription, actives raise or lower the signal
Transcription factor Sp1 (Homo sapiens), sequence (P08047 whole entry, looked up): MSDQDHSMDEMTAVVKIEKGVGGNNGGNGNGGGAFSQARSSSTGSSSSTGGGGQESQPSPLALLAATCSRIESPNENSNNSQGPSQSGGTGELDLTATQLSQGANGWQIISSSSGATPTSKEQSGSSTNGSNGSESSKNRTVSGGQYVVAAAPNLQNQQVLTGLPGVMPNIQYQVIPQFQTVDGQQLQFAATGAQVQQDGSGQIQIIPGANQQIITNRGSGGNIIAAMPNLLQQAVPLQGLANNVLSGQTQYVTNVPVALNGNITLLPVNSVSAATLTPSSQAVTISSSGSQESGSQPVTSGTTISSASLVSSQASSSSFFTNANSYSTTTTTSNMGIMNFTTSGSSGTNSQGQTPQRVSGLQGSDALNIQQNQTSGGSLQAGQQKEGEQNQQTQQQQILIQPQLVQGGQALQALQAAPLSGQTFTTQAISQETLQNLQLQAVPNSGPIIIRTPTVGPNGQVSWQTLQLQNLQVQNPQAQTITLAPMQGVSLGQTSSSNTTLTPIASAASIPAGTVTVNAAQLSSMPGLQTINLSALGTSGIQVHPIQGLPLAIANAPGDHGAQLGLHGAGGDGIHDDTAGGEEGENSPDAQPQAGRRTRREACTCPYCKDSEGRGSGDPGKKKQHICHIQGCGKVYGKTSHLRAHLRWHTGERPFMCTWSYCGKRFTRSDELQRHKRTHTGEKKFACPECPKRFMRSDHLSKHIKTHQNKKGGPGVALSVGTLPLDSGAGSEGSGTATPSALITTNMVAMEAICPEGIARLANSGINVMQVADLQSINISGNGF
Summary of the method: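 Read-out: fluorescence of 6-FAM-labeled, HpaI-digested RT-PCR products separated by capillary electrophoresis. HepG2 cells carried transfected cis-element reporter units and were exposed to chemicals for 24 h; gain or loss of signal fitted relative to DMSO.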

[18] = ATG_SREBP_CIS: Attagene CIS-FACTORIAL HepG2 Assay for human Sterol Regulatory Element Binding (SREBP) (AID 2282962); settings: HepG2 Attagene cis-factorial SREBP reporter, mRNA; actives raise or lower the signal
Summary of the method: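 Transfected HepG2 (cis-regulated reporter library, endogenous TFs) → compound 24 h → total RNA → oligo(dT) RT → reporter-specific PCR → FAM primer extension, HpaI cut → CE fluorescence. Fit bidirectional vs DMSO.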

[19] = target: Signal transducer and activator of transcription 3 (Homo sapiens) (UniProt P40763); experiment: ATG_STAT3_CIS: Attagene CIS-FACTORIAL HepG2 Assay for human Signal Transducer and Activator of Transcription 3 (STAT3) (AID 2282963); settings: HepG2, Attagene cis-factorial STAT3 reporter transcription; actives raise or lower the signal
Signal transducer and activator of transcription 3 (Homo sapiens), sequence (P40763 whole entry, looked up): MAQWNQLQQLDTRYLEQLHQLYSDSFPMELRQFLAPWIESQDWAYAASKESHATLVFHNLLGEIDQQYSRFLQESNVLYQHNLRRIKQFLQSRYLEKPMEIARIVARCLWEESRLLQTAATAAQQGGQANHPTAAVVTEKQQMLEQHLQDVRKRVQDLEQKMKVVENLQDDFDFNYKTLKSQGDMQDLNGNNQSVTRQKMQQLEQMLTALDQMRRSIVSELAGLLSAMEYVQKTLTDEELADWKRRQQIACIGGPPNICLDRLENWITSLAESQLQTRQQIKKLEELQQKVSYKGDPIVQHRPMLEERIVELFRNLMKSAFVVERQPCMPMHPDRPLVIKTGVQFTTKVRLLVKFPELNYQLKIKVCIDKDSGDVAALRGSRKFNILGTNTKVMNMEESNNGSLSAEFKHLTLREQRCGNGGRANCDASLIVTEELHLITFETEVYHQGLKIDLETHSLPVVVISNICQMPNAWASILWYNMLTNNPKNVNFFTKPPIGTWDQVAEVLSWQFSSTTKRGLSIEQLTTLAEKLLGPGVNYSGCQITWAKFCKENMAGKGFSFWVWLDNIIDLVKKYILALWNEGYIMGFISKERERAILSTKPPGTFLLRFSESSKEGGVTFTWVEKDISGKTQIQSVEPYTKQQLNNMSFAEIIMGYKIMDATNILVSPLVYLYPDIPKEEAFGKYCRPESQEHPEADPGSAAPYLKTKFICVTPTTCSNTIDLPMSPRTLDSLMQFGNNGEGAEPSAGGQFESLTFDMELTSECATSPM
Summary of the method: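 HepG2 cells transiently transfected with cis-element-driven multiple reporter transcription units; after 24 h chemical exposure, reporter mRNA measured by RT-PCR, 6-FAM primer-extension labelling, HpaI digestion and capillary electrophoresis. Bidirectional fitting versus DMSO baseline.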

[20] = ATG_TA_CIS: Attagene CIS-FACTORIAL HepG2 Assay for human TA Basal Promoter (AID 2282964); settings: HepG2 Attagene CIS-factorial TA basal promoter reporter; actives raise or lower the signal
Summary of the method: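 Cis-factorial format in HepG2: reporters report endogenous factors, not chimeric Gal4 fusions. After 24 h treatment, reporter transcripts were measured by RT-PCR-capillary electrophoresis fluorescence, analysed bidirectionally versus DMSO.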

Measured: AC50

CCN(CC)c1ccc(C=O)cc1
active: [13] 27.7 µM
not listed: [20]
inactive: all other assays above

C=C(C)C(=O)OCC(F)(F)C(F)(F)C(F)(F)C(F)F
inactive: all assays above

CCCCCCCCn1sc(Cl)c(Cl)c1=O
active: [1] 11.1 µM | [3] 18.6 µM | [5] 15.9 µM | [7] 16.3 µM | [9] 11.1 µM | [13] 4.27 µM | [18] 14.5 µM
not listed: [12] | [20]
inactive: all other assays above

COC(=O)c1ccc(C=O)cc1
inactive: all assays above

Brc1nc2ccccc2s1
active: [7] 125 µM | [9] 89.7 µM | [14] 18.1 µM
inactive: all other assays above

CC(C)(C)C(=O)C1C(=O)c2ccccc2C1=O
active: [7] 158 µM | [11] 27.8 µM | [13] 13.9 µM | [14] 59.7 µM
inactive: all other assays above

CC(C)Nc1ccc(NC(C)C)c2c1C(=O)c1ccccc1C2=O
active: [13] 0.21 µM
inactive: all other assays above
